Each molecule was assayed against Follistatin-related protein 3 (Homo sapiens) (UniProt O95633) (assay: compounds binding follistatin-related protein 3 – biochemical, small-molecule microarray, 635 nm fluorescence, primary screen (AID 1105;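 note: score merges emission near 667 nm and signal to noise per printed spot across three slides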)). Conditions: FSTL3 binding, higher = more signal.
Chain of Follistatin-related protein 3 (Homo sapiens) (O95633 whole entry, looked up): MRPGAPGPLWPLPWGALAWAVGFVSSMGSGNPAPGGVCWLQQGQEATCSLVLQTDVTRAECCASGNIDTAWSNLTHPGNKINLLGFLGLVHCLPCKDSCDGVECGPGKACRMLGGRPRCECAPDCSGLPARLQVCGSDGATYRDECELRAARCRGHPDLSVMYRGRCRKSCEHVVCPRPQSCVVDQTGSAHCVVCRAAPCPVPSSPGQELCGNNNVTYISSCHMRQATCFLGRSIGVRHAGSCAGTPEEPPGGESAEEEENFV

Compound	composite z-score
CCOC(=O)C[C@H]1[C@H](OC(=O)c2ccccc2-c2ccccc2)[C@@H](NC(=O)c2ccccc2)c2cc(OCCCO)ccc2N1C(=O)Cc1ccc(OC)cc1	-0.183
C=CCC(OC(C)=O)[C@@H]1[C@@H](N(Cc2ccc(-c3cccc(C(F)(F)F)c3)o2)C(=O)c2cccc3ccccc23)c2cc(OCCCO)ccc2N1C(=O)c1ccc(-c2ccccc2)cc1 (stereo partly specified)	0.248
C[C@H]1ON(c2ccccc2)[C@@H](c2ccccc2)[C@@H]1C(=O)N1C(=O)OC[C@@H]1c1ccccc1	0.699
COCCOC(=O)N1C(=O)[C@@]2(c3cc(C#CCNC(N)=O)ccc31)[C@H](C(N)=O)[C@H]1C(=O)O[C@H](c3ccccc3)[C@H](c3ccccc3)N1[C@@H]2c1ccc(OCCO)cc1	1.45
CCCC=C(CCC)[C@@H](NS(=O)(=O)c1cccc2cccnc12)c1ccc(C(=O)OC)cc1	1.24
CCOC(=O)C1=CC[C@@H](c2ccccc2)N(S(=O)(=O)c2ccc(C)cc2)[C@H]1C=C(C)C	1.38
C#CCNS(=O)(=O)N(C)C	0.31
O=C1O[C@H](c2ccccc2)[C@H](c2ccccc2)N2[C@H]1[C@@H](C(=O)N1CCN(c3ncccn3)CC1)[C@]1(C(=O)Nc3ccc(C#CCCO)cc31)[C@H]2c1ccc(OCCO)cc1	1.48
COCCOC(=O)N1C(=O)[C@@]2(c3cc(C#CC4(O)CCCCCC4)ccc31)[C@H](C(=O)N1CCN(c3ncccn3)CC1)[C@H]1C(=O)O[C@H](c3ccccc3)[C@H](c3ccccc3)N1[C@@H]2c1ccc(O)cc1	0.321
Cc1cc(C)c(C(O)C2C=CC3C(=O)N(c4ccccc4)C(=O)C3N2Nc2ccc([N+](=O)[O-])cc2)c(C)c1 (stereo unspecified)	1.45
Cc1ccc(S[C@]2(C(=O)O)CC(=O)N(C3CCCCC3)[C@@H]2c2ccc(CO)cc2)cc1	-0.365
CCOc1cc(C(O)C2C=CC3C(=O)NC(=O)C3N2Nc2ccccn2)ccc1O (stereo unspecified)	0.189
CC(=O)NCCCC[C@@H]1NC(=O)[C@@H]2C[C@H](C(=O)NCCCC[N+](C)(C)C)[C@H](c3cccc(OCCO)c3)N2C1=O	1.02
COc1ccc([Si](C)(C)[C@@H]2[C@@H](CC(=O)N(CCO)Cc3ccccc3)O[C@]3(C(=O)N(Cc4ccc(N5CCOC5=O)cc4)c4ccccc43)[C@H]2C)cc1	1.09
COC(=O)[C@]1(Cc2ccccc2CN=[N+]=[N-])N=C(c2ccc(OCCCO)cc2)O[C@@H]1c1ccccc1CN=[N+]=[N-]	-0.302
CN(C)C(=O)[C@]1(Cc2ccccc2N=[N+]=[N-])N=C(c2ccc(OCCCO)cc2)O[C@@H]1c1ccccc1CN=[N+]=[N-]	1.3
CC(C)(C)OC(=O)CC[C@@]1(C(=O)N2CCCCC2)N=C(c2ccc(OCCCO)cc2)O[C@@H]1c1ccccc1CN=[N+]=[N-]	1.06
CCN(CC)c1ccc(N2CC=CC34O[C@@H]5/C=C\CCCOC(=O)C5[C@H]3C(=O)N(CCCCCO)[C@@H]4C2=O)cc1 (stereo partly specified)	-1.42
[N-]=[N+]=Nc1ccccc1C[C@]1(C(=O)NCCN2CCOCC2)N=C(c2ccc(OCCCO)cc2)O[C@H]1c1ccccc1N=[N+]=[N-]	1.2
COC(=O)[C@]1(Cc2ccccc2CN=[N+]=[N-])N=C(c2ccc(OCCCO)cc2)O[C@@H]1c1ccccc1	-0.869
COCCOC(=O)N1C(=O)[C@@]2(c3cc(C#Cc4ccc(OC)cc4)ccc31)[C@H](C(=O)N1CCc3cc(OC)c(OC)cc3C1)[C@H]1C(=O)O[C@H](c3ccccc3)[C@H](c3ccccc3)N1[C@@H]2c1ccc(O)cc1	0.649
COCCOC(=O)N1C(=O)[C@@]2(c3cc(C#CCCO)ccc31)[C@H](C(=O)NC[C@H](O)c1ccccc1)[C@H]1C(=O)O[C@H](c3ccccc3)[C@H](c3ccccc3)N1[C@@H]2c1ccccc1OCCO	1.41
COc1ccccc1CN1C(=O)c2ccccc2[C@@H](C(=O)NCC(C)C)[C@@H]1c1ccc(CO)cc1	0.0144
C=CCN1C(=O)[C@@]2(O[C@@H](CCn3cc([C@H](O)c4ccccc4)nn3)[C@H]([Si](C)(C)c3ccc(OC)cc3)[C@H]2C)c2cc(NC(=O)c3ccc(OC)cc3)ccc21	0.382
O=C(O)[C@]1(CCS(=O)(=O)c2ccccc2)N=C(c2ccc(OCCCO)cc2)O[C@@H]1c1ccccc1	-0.564
CN(C)CCCN1C(=O)[C@@]2(Cc3ccccc31)c1ccccc1C(=O)N(Cc1ccccc1)[C@H]2c1ccc(CO)cc1	0.408

Reference: PubChem BioAssay
